This note sets out measurements from PubChem BioAssay (NCATS).

The structures appear in SMILES notation. Activity calls are given as the source filed them. Calls follow the shape of the dose curve; as a rule, active = well fitted curve in the direction sought with a large enough effect; inactive = no such curve, though single readings can be large or run the other way. Residues, ends and D or L forms follow the SMILES beside them. *: point of attachment. Cbz = O=C(OCc1ccccc1)*

Chain of Alpha-galactosidase A (Homo sapiens) (P06280 whole entry, looked up): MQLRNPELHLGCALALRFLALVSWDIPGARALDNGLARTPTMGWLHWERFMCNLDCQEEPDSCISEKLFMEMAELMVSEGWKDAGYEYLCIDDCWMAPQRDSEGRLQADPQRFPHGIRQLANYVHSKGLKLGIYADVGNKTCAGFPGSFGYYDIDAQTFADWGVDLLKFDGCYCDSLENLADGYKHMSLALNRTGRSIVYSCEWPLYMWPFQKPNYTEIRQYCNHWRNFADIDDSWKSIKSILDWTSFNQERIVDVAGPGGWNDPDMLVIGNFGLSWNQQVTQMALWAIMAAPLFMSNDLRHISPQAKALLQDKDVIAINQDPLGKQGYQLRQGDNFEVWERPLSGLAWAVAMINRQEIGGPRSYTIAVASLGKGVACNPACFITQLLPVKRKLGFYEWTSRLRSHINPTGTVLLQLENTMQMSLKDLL

In this assay the target is Alpha-galactosidase A (Homo sapiens) (UniProt P06280). The experiment in a line: Counterscreen for Glucocerebrosidase Inhibitors: qHTS Assay for Human alpha-Galactosidase at pH 4.5 (AID 992). To be noted: purified enzyme, fluorogenic substrate; series mostly up to 76.9 µM. The method, boiled down:
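Citrate buffer pH 4.5, Tween-20 0.005%. Enzyme 2 nM, substrate 80 uM, 20 min RT. Stop pH 10. Fluorescence Ex 365/Em 440. AC50 by Hill fit.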
For orientation: The purpose of a counterscreen is to sort out artefacts and off-target activity.
On to `Cc1ccc2c(c1)C(N1CCN(C)CC1)=Nc1cccnc1N2`, for which the compound was called inactive.
As for `CC[N+](CC)(CC)CC(=O)Nc1c(C)cccc1C`, the entry is “inactive”; as for `CCCCCCC/C=C\CCCCCCCCC(=O)O`, “inactive”.
As for `COc1ccc2c(c1)c(CC(=O)O)c(C)n2C(=O)c1ccccc1`, the compound was called inactive.
As for `COCc1nc2c([nH]1)c(=O)n(C)c(=O)n2CC(C)C`, the entry is “inactive”; as for `Cc1cccc(C(=O)NCN2CCN(c3ccccc3C#N)CC2)c1`, “inactive”; as for `O=S(=O)(c1cccc2c(Cl)cccc12)N1CCCNCC1`, “inactive”.
`O=C(O)Cc1c[nH]c2ccc(O)cc12`: the compound was called inactive.
`NCCCCN=C(N)N`: the compound was called inactive.
For `O=c1ccc2c(OCCCCc3ccccc3)c3ccoc3cc2o1` the value was “inactive”; for `CCN(c1nc(N)c(C(=O)N=C(N)N)nc1Cl)C(C)C`, “inactive”.
For `COc1cc(N)c(Cl)cc1C(=O)OCCN1CCCCC1` the value was “inactive”.
With `CCCn1c(=O)c2[nH]c(C3CCCC3)nc2n(CCC)c1=O`, the outcome was inactive.
With `C/C(=C\c1ccc(C(=O)O)cc1)c1ccc2c(c1)C(C)(C)CCC2(C)C`, the compound was classed as inactive.
For `C[N+](C)(C)CC=O` the value was “inactive”; for `c1ccc(CN2CCC3(CCCc4ccccc43)CC2)cc1`, “inactive”; for `COc1ccccc1N1CCN(CCCCN2C(=O)c3ccccc3C2=O)CC1`, “inactive”.
In the case of `CC(=O)N[C@@H](Cc1c[nH]c2ccccc12)C(=O)OCc1cc(C(F)(F)F)cc(C(F)(F)F)c1`, the call was inactive.
For `NCCNS(=O)(=O)c1cccc2c(Cl)cccc12` the value was “inactive”; for `COc1ccccc1N1CCN(CCN(C(=O)c2ccc(F)cc2)c2ccccn2)CC1`, “inactive”.
Take `CNc1cc(NS(=O)(=O)c2ccc(N)cc2)nc(NC)n1`: the compound was called inactive.
Take `O=C(N[C@@H](Cc1ccccc1)C(=O)CCl)OCc1ccccc1`: the call was inactive.
Turning to `O=C(O)C1=CCCNC1`, the compound was called inactive.
For `C[C@H](O)C(=O)C1=Nc2c(nc(N)[nH]c2=O)NC1` the value was “inactive”.
For the compound `N[C@@H](Cc1ccc(O)c(I)c1)C(=O)O`, the result was inactive.
Take `O=c1[nH]ccc2c(O)cccc12`: the outcome was inactive.
For `CC(C)[C@H](NC(=O)OCc1ccccc1)C(=O)N[C@H](C=O)Cc1ccccc1` (Cbz-Val-Phe-aldehyde) the value was “inactive”; for `c1ccc2c(c1)CC(N1CCN(c3cccc4c3OCCO4)CC1)C2`, “inactive”; for `O=c1[nH]c(=O)c2nc3ccccc3nc2[nH]1`, “inactive”.
For `COc1ccccc1N1CCN(CCCCNC(=O)c2ccc3ccccc3c2)CC1` the value was “inactive”; for `CC(N)=O`, “inactive”; for `O=C(O)c1ccccc1Nc1ccccc1`, “inactive”.
For `Cc1ccc([N+](=O)[O-])cc1S(=O)(=O)N(C)C` the value was “inactive”; for `CCSC(=N)N`, “inactive”.
Take `O=C(O)/C=C/c1ccc(O)c(O)c1`: the compound was classed as inactive.
In the case of `N=C(N)SCCN`, the result was inactive.
For `CCCCCCN(CCCCCC)C(=O)Cc1c(-c2ccc(F)cc2)[nH]c2ccccc12` the value was “inactive”; for `CC(C)Cn1c(=O)n(C)c(=O)c2[nH]cnc21`, “inactive”; for `CCCCCCCCCCCCCCSCC(=O)O`, “inactive”.
